Values joined by “and” are separate entries in the source; they are usually repeats but may differ in a detail not shown here. Identical values can stand only once. Inconclusive results are not listed. Active and inactive are the calls of the source. The calls were made as follows, unless noted: active = hit-call score of the fitted dose curve at least 0.9, where 1 is the maximum; inconclusive = response in the unintended direction; inactive = score below 0.9.
Target: rat CYP2C12, Cyp2c12 (gene 25011) (UniProt P11510)
Sequence (P11510 whole entry, looked up): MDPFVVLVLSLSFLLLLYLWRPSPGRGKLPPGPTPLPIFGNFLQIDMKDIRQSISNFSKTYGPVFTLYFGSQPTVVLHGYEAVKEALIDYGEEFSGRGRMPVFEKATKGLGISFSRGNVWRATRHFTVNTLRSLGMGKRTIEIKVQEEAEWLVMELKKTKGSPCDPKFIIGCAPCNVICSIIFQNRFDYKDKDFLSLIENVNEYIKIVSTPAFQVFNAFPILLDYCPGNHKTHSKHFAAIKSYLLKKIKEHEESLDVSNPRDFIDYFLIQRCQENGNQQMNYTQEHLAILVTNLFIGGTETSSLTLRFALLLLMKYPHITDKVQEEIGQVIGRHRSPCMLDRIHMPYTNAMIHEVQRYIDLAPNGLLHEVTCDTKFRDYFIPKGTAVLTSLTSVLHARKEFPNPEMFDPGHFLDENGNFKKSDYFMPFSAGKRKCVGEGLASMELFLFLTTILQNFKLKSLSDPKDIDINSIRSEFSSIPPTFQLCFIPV
Assay: NVS_ADME_rCYP2C12: NovaScreen (NVS) CYP450-related Enzyme Activity (ADME) Assay for rat CYP2C12 (AID 2283119)
Outline: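 Fluorescent-substrate turnover by recombinant rat CYP2C12, measured at 0.5 h, normalized to acetonitrile vehicle. Chemicals screened first at a single 10 uM concentration in duplicate, with concentration series for actives.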
In the case of `C=CCOC(Cn1ccnc1)c1ccc(Cl)cc1Cl` (stereo unspecified), the AC50 is reported as 2.13 µM (active). For `CC(C)(C)[C@@H](O)[C@@H](Cc1ccc(Cl)cc1)n1cncn1`, the AC50 was 5.82 µM (active). With `S=C([S-])NCCNC(=S)[S-].[Mn+2]` the outcome was “inactive”. In the case of `Oc1ccc(C(c2ccc(O)cc2)C(Cl)(Cl)Cl)cc1`, the outcome is reported as “inactive”. With `C[C@]12CC[C@@H]3c4ccc(O)cc4CC[C@H]3[C@@H]1CC[C@@H]2O` the outcome was “inactive”.

Target: rat CYP2D1, Cyp2d1 (gene 266684) (UniProt P10633)
Sequence (P10633 whole entry, looked up): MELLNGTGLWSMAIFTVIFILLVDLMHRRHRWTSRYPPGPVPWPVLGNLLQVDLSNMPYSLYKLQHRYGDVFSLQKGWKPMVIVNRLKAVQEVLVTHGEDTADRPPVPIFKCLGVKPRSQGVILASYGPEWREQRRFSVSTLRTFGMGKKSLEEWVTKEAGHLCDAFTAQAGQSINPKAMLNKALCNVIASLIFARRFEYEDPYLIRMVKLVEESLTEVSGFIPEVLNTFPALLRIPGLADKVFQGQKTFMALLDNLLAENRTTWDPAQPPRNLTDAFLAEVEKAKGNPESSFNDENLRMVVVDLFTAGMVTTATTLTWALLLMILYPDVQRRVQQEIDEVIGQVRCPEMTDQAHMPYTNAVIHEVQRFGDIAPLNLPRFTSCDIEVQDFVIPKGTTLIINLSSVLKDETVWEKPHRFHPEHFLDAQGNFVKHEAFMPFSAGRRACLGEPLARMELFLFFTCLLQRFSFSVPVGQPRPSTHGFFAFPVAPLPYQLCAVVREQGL
Assay: NVS_ADME_rCYP2D1: NovaScreen (NVS) CYP450-related Enzyme Activity (ADME) Assay for rat CYP2D1 (AID 2283122)
Outline: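 Rat CYP2D1 enzyme activity measured by fluorescence intensity in a cell-free format, 0.75 h post-dosing, acetonitrile as negative control. Screening at 10 uM in duplicate, with actives followed in concentration series up to 20 uM.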
For `C=CCOC(Cn1ccnc1)c1ccc(Cl)cc1Cl` (stereo unspecified), the AC50 was 3.58 µM (active). In the case of `CC(C)(C)[C@@H](O)[C@@H](Cc1ccc(Cl)cc1)n1cncn1`, the AC50 is reported as 5.84 µM (active). In the case of `Oc1ccc(C(c2ccc(O)cc2)C(Cl)(Cl)Cl)cc1`, the AC50 is reported as 2.7 µM (active). In the case of `C#CCOC(=O)[C@@H](C)Oc1ccc(Oc2ncc(Cl)cc2F)cc1`, the AC50 is reported as 3.73 µM (active).

Target: human Acetylcholinesterase (AChE), ACHE (gene 43) (UniProt P22303)
Sequence (P22303 whole entry, looked up): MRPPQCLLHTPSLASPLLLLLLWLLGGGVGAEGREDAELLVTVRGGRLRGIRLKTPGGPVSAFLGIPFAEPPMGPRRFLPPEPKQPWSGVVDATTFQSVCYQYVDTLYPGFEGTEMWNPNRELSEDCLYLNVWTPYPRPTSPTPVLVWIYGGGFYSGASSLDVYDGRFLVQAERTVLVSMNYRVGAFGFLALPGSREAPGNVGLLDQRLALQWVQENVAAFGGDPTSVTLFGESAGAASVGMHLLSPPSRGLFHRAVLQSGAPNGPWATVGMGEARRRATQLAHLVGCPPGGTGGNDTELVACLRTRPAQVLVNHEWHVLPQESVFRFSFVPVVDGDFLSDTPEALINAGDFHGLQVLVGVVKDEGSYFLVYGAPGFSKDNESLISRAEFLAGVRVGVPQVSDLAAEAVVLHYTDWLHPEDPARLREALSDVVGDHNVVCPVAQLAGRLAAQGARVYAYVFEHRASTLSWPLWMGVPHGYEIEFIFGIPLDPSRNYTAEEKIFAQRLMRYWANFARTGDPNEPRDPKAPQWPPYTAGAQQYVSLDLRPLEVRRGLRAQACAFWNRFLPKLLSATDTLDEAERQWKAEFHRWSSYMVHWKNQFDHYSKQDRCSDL
Assay: NVS_ENZ_hAChE: NovaScreen (NVS) Enzymatic Assay for human Acetylcholinesterase (AChE) (AID 2283129)
Outline: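 Actives from a duplicate single-point screen (25 uM) were followed up in concentration series. Enzyme activity read by absorbance (colorimetric) 0.33 hour after dosing, cell-free, normalized to DMSO, with loss of signal scored.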
In the case of `S=C(S)NCCNC(=S)S.[Mn+2].[S-]C([S-])=NCCN=C([S-])[S-].[Zn+2]`, the outcome is reported as “inactive”. In the case of `CSC(=O)c1cccc2nnsc12`, the outcome is reported as “inactive”. With `S=C([S-])NCCNC(=S)[S-].[Mn+2]` the outcome was “inactive”. With `CC(=O)[C@H]1CC[C@H]2[C@@H]3CCC4=CC(=O)CC[C@]4(C)[C@H]3CC[C@]12C` the AC50 was 4.82 µM (active).

Target: human Phosphatase and Tensin Homolog (PTEN), PTEN (gene 5728) (UniProt P60484)
Sequence (P60484 whole entry, looked up): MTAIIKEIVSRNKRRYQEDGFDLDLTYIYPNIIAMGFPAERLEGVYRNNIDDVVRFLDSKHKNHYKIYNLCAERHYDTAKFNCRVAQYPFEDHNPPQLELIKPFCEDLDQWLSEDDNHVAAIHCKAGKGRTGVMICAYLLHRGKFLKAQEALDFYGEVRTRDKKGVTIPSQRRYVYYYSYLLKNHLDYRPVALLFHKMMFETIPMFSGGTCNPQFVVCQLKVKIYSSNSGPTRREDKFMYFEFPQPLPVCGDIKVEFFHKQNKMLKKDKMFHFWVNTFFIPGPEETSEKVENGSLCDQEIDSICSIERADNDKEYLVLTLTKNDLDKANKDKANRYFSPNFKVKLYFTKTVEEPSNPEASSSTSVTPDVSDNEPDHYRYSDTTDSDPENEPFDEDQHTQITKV
Assay: NVS_ENZ_hPTEN: NovaScreen (NVS) Enzymatic Assay for human Phosphatase and Tensin Homolog (PTEN) (AID 2283203)
Outline: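 Loss of fluorescent product signal after mobility-shift separation reports PTEN activity, recombinant human enzyme, 1 h after compound addition. Single 25 uM duplicate screen, then concentration-response on actives; DMSO baseline.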
For `S=C(S)NCCNC(=S)S.[Mn+2].[S-]C([S-])=NCCN=C([S-])[S-].[Zn+2]`, the AC50 was 3.14 µM (active) and 80.5 nM (active) and 274 nM (active). For `CSC(=O)c1cccc2nnsc12`, the outcome was “inactive”. In the case of `S=C([S-])NCCNC(=S)[S-].[Mn+2]`, the AC50 is reported as 933 nM (active).

Target: human Protein Tyrosine Phosphatase Non-receptor Type 2 (PTPN2), PTPN2 (gene 5771) (UniProt P17706)
Sequence (P17706 whole entry, looked up): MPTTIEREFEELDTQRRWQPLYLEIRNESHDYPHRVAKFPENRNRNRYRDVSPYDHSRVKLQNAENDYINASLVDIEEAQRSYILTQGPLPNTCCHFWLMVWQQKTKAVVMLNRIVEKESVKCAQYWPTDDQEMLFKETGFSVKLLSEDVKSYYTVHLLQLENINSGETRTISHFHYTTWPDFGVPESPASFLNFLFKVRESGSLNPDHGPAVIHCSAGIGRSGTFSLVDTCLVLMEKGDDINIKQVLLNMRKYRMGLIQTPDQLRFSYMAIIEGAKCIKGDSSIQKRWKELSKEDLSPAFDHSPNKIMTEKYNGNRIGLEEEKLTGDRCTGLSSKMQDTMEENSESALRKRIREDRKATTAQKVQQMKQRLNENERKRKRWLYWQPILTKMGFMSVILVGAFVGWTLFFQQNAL
Assay: NVS_ENZ_hPTPN2: NovaScreen (NVS) Enzymatic Assay for human Protein Tyrosine Phosphatase Non-receptor Type 2 (PTPN2) (AID 2283207)
Outline: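 Activity measured as fluorescence after mobility-shift separation of substrate and product, 1 h after compound. Duplicate single-point 25 uM primary testing, concentration series for actives; inhibition scored as signal loss relative to DMSO baseline.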
For `S=C(S)NCCNC(=S)S.[Mn+2].[S-]C([S-])=NCCN=C([S-])[S-].[Zn+2]`, the AC50 was 898 nM (active) and 519 nM (active). With `CCOC(=O)NCCOc1ccc(Oc2ccccc2)cc1` the outcome was “inactive”. For `S=C([S-])NCCNC(=S)[S-].[Mn+2]`, the AC50 was 295 nM (active).

Target: human Raf-1 Proto-Oncogene, serine/threonine Kinase (RAF1), RAF1 (gene 5894) (UniProt P04049)
Sequence (P04049 whole entry, looked up): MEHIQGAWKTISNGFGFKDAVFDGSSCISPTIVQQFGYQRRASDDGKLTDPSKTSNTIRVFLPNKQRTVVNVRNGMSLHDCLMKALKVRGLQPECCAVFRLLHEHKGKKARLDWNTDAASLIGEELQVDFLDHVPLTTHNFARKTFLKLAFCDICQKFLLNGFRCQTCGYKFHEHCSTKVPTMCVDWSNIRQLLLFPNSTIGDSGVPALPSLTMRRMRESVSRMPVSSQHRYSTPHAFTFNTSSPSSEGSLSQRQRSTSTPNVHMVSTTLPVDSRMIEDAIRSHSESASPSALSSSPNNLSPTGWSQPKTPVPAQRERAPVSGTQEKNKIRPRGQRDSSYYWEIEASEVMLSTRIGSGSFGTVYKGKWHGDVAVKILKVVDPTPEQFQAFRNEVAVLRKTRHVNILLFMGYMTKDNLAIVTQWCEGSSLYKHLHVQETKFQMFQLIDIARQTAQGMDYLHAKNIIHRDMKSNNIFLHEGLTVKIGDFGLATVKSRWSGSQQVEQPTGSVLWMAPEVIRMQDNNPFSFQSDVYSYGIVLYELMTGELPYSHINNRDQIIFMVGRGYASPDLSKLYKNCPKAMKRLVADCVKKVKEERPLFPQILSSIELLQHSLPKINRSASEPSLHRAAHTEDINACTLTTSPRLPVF
Assay: NVS_ENZ_hRAF1: NovaScreen (NVS) Enzymatic Assay for human Raf-1 Proto-Oncogene, serine/threonine Kinase (RAF1) (AID 2283216)
Outline: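 Single-point screening at 25 uM (duplicate), followed by singleton concentration-response to 50 uM maximum for chemicals exceeding threshold. Enzyme activity from fluorescent substrate-product mobility-shift separation after 1 h, relative to DMSO.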
In the case of `CC(C)(C)[C@@H](O)[C@@H](Cc1ccc(Cl)cc1)n1cncn1`, the outcome is reported as “inactive”. With `S=C(S)NCCNC(=S)S.[Mn+2].[S-]C([S-])=NCCN=C([S-])[S-].[Zn+2]` the outcome was “inactive”. In the case of `CCCCC(CC)CN1C(=O)C2C3C=CC(C3)C2C1=O` (stereo unspecified), the outcome is reported as “inactive”.

Test system: rat Monoamine Oxidase, MAO-A, Central (MAOAC), gene 29253
Assay: NVS_ENZ_rMAOAC: NovaScreen (NVS) Enzymatic Assay for rat Monoamine Oxidase, MAO-A, Central (MAOAC) (AID 2283243);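 also: potency refers to inhibition seen as signal drop below DMSO baseline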
Outline: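 Scintillation read-out of MAO-A activity in rat brain lysate, 1.5 h post-dosing. Primary single-concentration screen: 25 uM, duplicate; actives re-tested in concentration series. DMSO = negative control/baseline.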
In the case of `C#C[C@]1(O)CC[C@H]2[C@@H]3CCc4cc(O)ccc4[C@H]3CC[C@@]21C`, the outcome is reported as “inactive”. For `CSC(=O)c1cccc2nnsc12`, the AC50 was 28.2 µM (active). For `CC(=O)[C@H]1CC[C@H]2[C@@H]3CCC4=CC(=O)CC[C@]4(C)[C@H]3CC[C@]12C`, the outcome was “inactive”. With `Oc1ccc(C(c2ccc(O)cc2)C(Cl)(Cl)Cl)cc1` the outcome was “inactive”.

Test system: not listed separately
Assay: ATG_M_32_XSP2: Attagene TRANS-FACTORIAL Multi-Species (XSP2) HepG2 Assay for M19 Transcription Factor (Internal Marker) (AID 2283826)
Outline: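 Read-out: reporter mRNA quantified by RT-PCR, FAM labeling, HpaI digestion and capillary electrophoresis, 24 h after dosing transfected HepG2 cells. Medium carried 3 nM 6-alpha-fluorotestosterone plus 1.5 nM norgestrel; gain of signal fitted against DMSO.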
With `C=CCOC(Cn1ccnc1)c1ccc(Cl)cc1Cl` (stereo unspecified) the outcome was “inactive”. In the case of `Oc1ccc(C(c2ccc(O)cc2)C(Cl)(Cl)Cl)cc1`, the outcome is reported as “inactive”. In the case of `CCCCC(CC)CN1C(=O)C2C3C=CC(C3)C2C1=O` (stereo unspecified), the AC50 is reported as 174 µM (active).

Test system: not listed separately
Assay: CCTE_Harrill_HTTr_Apoptosis_PRF_DMEM_12hr: (Pilot) CCTE's 12-hour Apoptosis Assessment for the High-Throughput Transcriptomics (HTTr) Platform, in MCF-7 cells cultured in phenol red-free DMEM + 10% charcoal-stripped fetal bovine serum, Harrill Lab (AID 2283985; active = hit-call score of the fitted dose curve at least 0.9, where 1 is the maximum; inactive = score below 0.9)
Outline: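 Caspase-3/7 activity by CellEvent Green high content imaging after 12 h compound exposure (eight concentrations) in MCF-7 grown in phenol red-free DMEM plus 10% charcoal-stripped serum; DMSO as baseline.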
For `C=CCOC(Cn1ccnc1)c1ccc(Cl)cc1Cl` (stereo unspecified), the outcome was “inactive”. With `S=C([S-])NCCNC(=S)[S-].[Mn+2]` the outcome was “inactive”. For `CC(=O)O[C@]1(C(C)=O)CC[C@H]2[C@@H]3C=C(Cl)C4=CC(=O)[C@@H]5C[C@@H]5[C@]4(C)[C@H]3CC[C@@]21C`, the outcome was “inactive”.

Test system: not listed separately
Assay: Tanguay_ZF_120hpf_MUSC: Oregon State University Tanguay Lab 120 Hour Post-fertilization zebrafish Assay for Muscle Malformation (AID 2284401; active = hit-call score of the fitted dose curve at least 0.9, where 1 is the maximum; inactive = score below 0.9)
Outline: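 Scored as a binary brightfield endpoint at 120 hpf, fitted versus DMSO. Single dechorionated wild-type (Tropical 5D) zebrafish embryos per well, statically exposed at 28C from 6 hpf onward with final DMSO 0.64%.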
With `O=S(=O)(OCC(F)(F)F)C(F)(F)C(F)(F)C(F)(F)C(F)(F)F` the outcome was “inactive”. With `CCN(CCO)S(=O)(=O)C(F)(F)C(F)(F)C(F)(F)C(F)(F)C(F)(F)C(F)(F)C(F)(F)C(F)(F)F` the outcome was “inactive”. With `FC(F)(F)C(F)(F)C(F)(F)C(F)(F)C(F)(F)C(F)(F)C(F)(F)I` the outcome was “inactive”. In the case of `OCCCC(F)(F)C(F)(F)C(F)(F)C(F)(F)C(F)(F)C(F)(F)C(F)(F)C(F)(F)F`, the outcome is reported as “inactive”. In the case of `C=C(C)C(=O)OCCC(F)(F)C(F)(F)C(F)(F)C(F)(F)C(F)(C(F)(F)F)C(F)(F)F`, the outcome is reported as “inactive”. In the case of `FC(F)C(F)(F)COCC1CO1` (stereo unspecified), the outcome is reported as “inactive”. With `O=C(O)C(F)(OC(F)(F)C(F)(OC(F)(F)C(F)(F)C(F)(F)F)C(F)(F)F)C(F)(F)F` (stereo unspecified) the outcome was “inactive”. In the case of `FC(F)(F)C(F)(F)C(F)(F)C(F)(F)C(F)(F)CCI`, the outcome is reported as “inactive”. With `FC(F)(F)C(F)(F)C(F)(F)C(F)(F)C(F)(F)C(F)(F)C(F)(F)C(F)(F)CCS` the outcome was “inactive”. In the case of `C[N+](C)(C)CCCNS(=O)(=O)C(F)(F)C(F)(F)C(F)(F)C(F)(F)C(F)(F)C(F)(F)C(F)(F)C(F)(F)F`, the outcome is reported as “inactive”. With `O=S(=O)(OCC(F)F)C(F)(F)F` the outcome was “inactive”. In the case of `FC(F)=C(F)C(F)(F)C(F)(F)C(F)(F)C(F)(F)C(F)(F)C(F)(F)F`, the outcome is reported as “inactive”. In the case of `FC(F)(F)C(F)(F)C(F)(F)CC1CO1` (stereo unspecified), the outcome is reported as “inactive”. In the case of `COC(F)(C(F)F)C(F)(F)F` (stereo unspecified), the outcome is reported as “inactive”. For `FC(F)(F)C(F)(F)CNCC(F)(F)C(F)(F)F`, the outcome was “inactive”. In the case of `NC(=O)C(F)(F)C(F)(F)C(F)(F)C(F)(F)C(N)=O`, the outcome is reported as “inactive”. With `OCCCCC(F)(F)C(F)(F)C(F)(F)C(F)(F)F` the outcome was “inactive”. For `OCC(F)(F)C(F)(F)C(F)(F)CO`, the outcome was “inactive”. For `C=C(C)C(=O)OCC(F)(F)C(F)(F)C(F)(F)F`, the outcome was “inactive”.
